PubChem BioAssay (Tox21)
“And” between values parts separate entries of the source, which are not always exact repeats. Equal entries are not always repeated. Records with an inconclusive call do not appear. A call without a number means that no potency is given here. The source made the active and inactive calls. Calls come from the whole dose curve; as a rule, active = well fitted curve in the direction sought with a large enough effect in the repeat runs; inconclusive = weak or mixed curves; inactive = no such curve, though single readings can be large; an effect the other way counts as inactive or inconclusive.

How the values were obtained:
[1] = A CellTox Green Cytotoxicity Assay to monitor cytotoxicity in HepG2 cells - 0 hour (AID 1224882); note: nearly all actives have a fitted effect of over 35% in size
Method in brief: (§1)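 Cytotoxicity was tracked as dead-cell DNA fluorescence in HepG2 cells treated with test compounds at 37 C; each time-point value comes from one kinetic series spanning 0, 8, 16, 24, 32 and 40 h.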

[2] = A CellTox Green Cytotoxicity Assay to monitor cytotoxicity in HepG2 cells - 32 hour (AID 1224883); note: nearly all actives have a fitted effect of over 50% in size; note: potency is the fitted concentration of half-maximal effect
Method in brief: as §1

[3] = qHTS RealTime-Glo MT Cell Viability Assay in HepG2 cells - 16 hour (AID 1224885); note: nearly all actives have a fitted effect of over 50% in size; note: potency is the fitted concentration of half-maximal effect
Method in brief: (§2)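 HepG2 cells (600/well) were dispensed with RealTime-Glo reagents, incubated 5 h at 37 °C, then treated with compounds in DMSO for up to 40 h. Nonlytic NanoLuc luminescence reflecting viable cells was read at each stated time point.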

[4] = qHTS RealTime-Glo MT Cell Viability Assay in HEK293 cells - 24 hour (AID 1224886); note: nearly all actives have a fitted effect of over 50% in size; note: potency is the fitted concentration of half-maximal effect
Method in brief: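 HEK293 cells seeded with NanoLuc/prosubstrate reagent, rested 5 h at 37 C, then dosed and kept at 37 C up to 40 h. Nonlytic real-time luminescence from viable cells read at 0, 8, 16, 24, 32 and 40 h.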

[5] = qHTS RealTime-Glo MT Cell Viability Assay in HEK293 cells - 8 hour (AID 1224887); note: nearly all actives have a fitted effect of over 50% in size; note: potency is the fitted concentration of half-maximal effect
Method in brief: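 Kinetic, non-lysing viability readout. Seed HEK293 (600/well) with reagent, incubate 5 h at 37 C/5% CO2, pin 23 nL compound in DMSO, incubate at 37 C, read luminescence at 0, 8, 16, 24, 32, 40 h.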

[6] = qHTS RealTime-Glo MT Cell Viability Assay in HepG2 cells - 0 hour (AID 1224889); note: nearly all actives have a fitted effect of over 50% in size
Method in brief: as §2

[7] = A CellTox Green Cytotoxicity Assay to monitor cytotoxicity in HEK293 cells - 16 hour (AID 1224888); note: nearly all actives have a fitted effect of over 35% in size; note: potency is the fitted concentration of half-maximal effect
Method in brief: (§3)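 Real-time, in one plate: 600 HEK293 cells/well with dead-cell DNA dye, pinned compound after 5 h, 37 C incubation over 40 h; viable cells give no appreciable fluorescence.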

[8] = A CellTox Green Cytotoxicity Assay to monitor cytotoxicity in HepG2 cells - 8 hour (AID 1224890); note: nearly all actives have a fitted effect of over 45% in size; note: potency is the fitted concentration of half-maximal effect
Method in brief: as §1

[9] = A CellTox Green Cytotoxicity Assay to monitor cytotoxicity in HEK293 cells - 8 hour (AID 1224884); note: nearly all actives have a fitted effect of over 35% in size; note: potency is the fitted concentration of half-maximal effect
Method in brief: as §3

Compound	Potency [1]	Potency [2]	Potency [3]	Potency [4]	Potency [5]	Potency [6]	Potency [7]	Potency [8]	Potency [9]
CC(C)(c1ccc(O)c(-c2ccccc2)c1)c1ccc(O)c(-c2ccccc2)c1	inactive	49 µM (active)	49 µM (active)	21.9 µM (active)	21.9 µM (active)	inactive	–	–	–
CC(=O)O[C@H]1CC[C@@]2(C)C(=CC[C@@H]3[C@@H]2CC[C@]2(C)C(=O)CC[C@@H]32)C1	inactive	–	inactive	54.9 µM (active)	–	–	inactive	inactive	–
CC1(C)CC/C(=C/c2ccc(Cl)cc2)C1(O)Cn1cncn1 (stereo not given)	inactive	–	inactive	24.4 µM (active)	–	–	–	inactive	inactive
CN(C)c1ccc(N=Nc2ccccc2)cc1	inactive	inactive	inactive	–	–	inactive	–	inactive	–
CCOP(=O)(NC(C)C)Oc1ccc(SC)c(C)c1 (stereo not given)	inactive	–	inactive	–	–	inactive	–	–	inactive
ClCc1ccc(Cl)cc1Cl	inactive	inactive	inactive	inactive	inactive	inactive	–	inactive	–
O=C(CCl)Nc1ccccc1	inactive	–	inactive	43.6 µM (active)	–	inactive	inactive	inactive	inactive
CCN(CC)c1c([N+](=O)[O-])cc(C(F)(F)F)c(N)c1[N+](=O)[O-]	inactive	–	–	17.4 µM (active)	6.92 µM (active)	inactive	inactive	–	inactive
COC12CC[C@@]3(C[C@@H]1C(C)(O)C(C)(C)C)[C@H]1Cc4ccc(O)c5c4[C@@]3(CCN1CC1CC1)[C@H]2O5 (stereo not given in full)	inactive	–	43.4 µM (active)	34.4 µM (active)	38.6 µM (active)	inactive	21.7 µM (active)	43.4 µM (active)	24.4 µM (active)
COC(=O)N(C(=O)N1COC2(C(=O)OC)Cc3cc(Cl)ccc3C2=N1)c1ccc(OC(F)(F)F)cc1 (stereo not given)	inactive	inactive	–	–	–	–	–	inactive	inactive
CC(Cc1ccc(C(C)(C)C)cc1)CN1C[C@@H](C)O[C@@H](C)C1 (stereo not given in full)	inactive	49 µM (active)	inactive	–	–	inactive	–	–	–
O=S(=O)(c1ccc(Cl)cc1)c1ccc(Cl)cc1	inactive	–	inactive	–	–	inactive	inactive	inactive	inactive
CC(C)OC(=S)S	inactive	–	–	–	–	inactive	inactive	inactive	inactive
CC(=O)c1ccc(-c2ccccc2)cc1	inactive	inactive	inactive	inactive	–	–	inactive	inactive	–
COc1cccc(C(=O)CCN[C@@H](C)[C@H](O)c2ccccc2)c1	inactive	–	–	–	inactive	inactive	–	inactive	inactive
Cc1cc(N=Nc2ccccc2C)ccc1N	inactive	–	–	21.9 µM (active) and 19.5 µM (active)	21.9 µM (active) and 19.5 µM (active)	inactive	–	–	inactive
Oc1c(Br)c(Br)c(Br)c(Br)c1Br	inactive	–	inactive	–	–	inactive	inactive	inactive	inactive
CC(Cl)CN(C)C (stereo not given)	inactive	–	–	–	–	–	–	inactive	–
CC1(c2ccc(Oc3ccccc3)cc2)OC(=O)N(Nc2ccccc2)C1=O (stereo not given)	inactive	–	49.3 µM (active)	43.9 µM (active)	–	inactive	–	–	–
CC(C)OC(=O)C(O)(c1ccc(Cl)cc1)c1ccc(Cl)cc1	inactive	27.5 µM (active)	–	21.9 µM (active)	–	inactive	–	–	inactive
CCOc1cc(C(C)(C)C)ccc1C1COC(c2c(F)cccc2F)=N1 (stereo not given)	inactive	inactive	–	–	inactive	inactive	inactive	inactive	inactive
Oc1ccc2ccc3cccc4ccc1c2c34	inactive	54.9 µM (active)	49 µM (active)	15.5 µM (active)	–	inactive	–	–	–
ClCc1ccccc1CCl	inactive	–	inactive	–	inactive	–	–	inactive	inactive
Clc1ccc(C(Cl)(Cl)Cl)c(Cl)c1	inactive	–	–	–	inactive	inactive	–	–	–
